# Measurements as given in paper PMC12214610.
# Experiments:
# [1] = target: Small ribosomal subunit protein uS8 (UniProt P0A7W7)
# [2] = target: Large ribosomal subunit protein eL24 (UniProt P83731)
# [3] = target: Small ribosomal subunit protein uS11 (UniProt P62263)
# [4] = target: Small ribosomal subunit protein uS4 (UniProt P46781)
# [5] = target: Large ribosomal subunit protein uL5 (UniProt P62399)
# [6] = target: Small ribosomal subunit protein uS19 (UniProt P0A7U3)
# [7] = target: Small ribosomal subunit protein uS3 (UniProt P0A7V3)
# [8] = target: Large ribosomal subunit protein eL6 (UniProt Q02878)
# [9] = target: Large ribosomal subunit protein eL36 (UniProt Q9Y3U8)
# Cofilin-1 = Cofilin-1 (UniProt P23528)
# [10] = target: Large ribosomal subunit protein eL20 (UniProt Q02543)
# [11] = target: Large ribosomal subunit protein bL9 (UniProt P0A7R1)
# Actin, cytoplasmic 2 = Actin, cytoplasmic 2 (UniProt P63261)
# [12] = target: Heat shock 70 kDa protein 1B (UniProt P0DMV9)
# [13] = target: Heat shock cognate 71 kDa protein (UniProt P11142)
# [14] = target: Peptidyl-prolyl cis-trans isomerase A (UniProt P62937)
# [15] = target: Small ribosomal subunit protein bS1 (UniProt P0AG67)
# [16] = target: Large ribosomal subunit protein uL4 (UniProt P36578)
# [17] = target: Large ribosomal subunit protein uL22 (UniProt P61175)
# [18] = target: Large ribosomal subunit protein uL2 (UniProt P60422)
# [19] = target: Small ribosomal subunit protein bS21 (UniProt P68679)
# [20] = target: Elongation factor 1-alpha 1 (UniProt P68104)
# [21] = target: Adenylyl cyclase-associated protein 1 (UniProt Q01518)
# [22] = target: DNA-binding protein HU-beta (UniProt P0ACF4)
# [23] = target: Small ribosomal subunit protein uS5 (UniProt P0A7W1)
# [24] = target: 30S ribosome-binding factor (UniProt P0A7G2)
# [25] = target: Large ribosomal subunit protein uL24 (UniProt P60624)
# [26] = target: Small ribosomal subunit protein uS13 (UniProt P0A7S9)
# Profilin-1, P07737, sequence (P07737 whole entry): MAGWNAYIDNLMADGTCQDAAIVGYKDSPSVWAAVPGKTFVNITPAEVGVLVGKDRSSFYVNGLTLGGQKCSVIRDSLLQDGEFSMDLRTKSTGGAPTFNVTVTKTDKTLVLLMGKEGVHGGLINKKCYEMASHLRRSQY
# Heat shock 70 kDa protein 1B, sequence (P0DMV9 whole entry): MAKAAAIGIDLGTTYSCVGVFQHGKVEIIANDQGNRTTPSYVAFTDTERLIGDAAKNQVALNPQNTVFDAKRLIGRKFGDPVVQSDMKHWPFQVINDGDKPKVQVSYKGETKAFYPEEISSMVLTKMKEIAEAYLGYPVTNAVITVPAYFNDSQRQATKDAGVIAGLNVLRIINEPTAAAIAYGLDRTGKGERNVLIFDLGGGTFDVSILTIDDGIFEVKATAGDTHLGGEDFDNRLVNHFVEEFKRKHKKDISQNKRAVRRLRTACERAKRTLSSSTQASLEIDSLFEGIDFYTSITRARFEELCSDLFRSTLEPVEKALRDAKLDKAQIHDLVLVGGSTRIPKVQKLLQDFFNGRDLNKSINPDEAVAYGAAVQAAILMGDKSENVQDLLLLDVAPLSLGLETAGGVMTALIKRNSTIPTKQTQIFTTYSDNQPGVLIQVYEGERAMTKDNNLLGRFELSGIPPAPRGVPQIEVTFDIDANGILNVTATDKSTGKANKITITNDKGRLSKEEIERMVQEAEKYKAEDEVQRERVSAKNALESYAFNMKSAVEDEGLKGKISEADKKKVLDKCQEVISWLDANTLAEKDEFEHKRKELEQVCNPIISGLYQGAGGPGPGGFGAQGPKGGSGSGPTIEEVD
# Heat shock cognate 71 kDa protein, sequence (P11142 whole entry): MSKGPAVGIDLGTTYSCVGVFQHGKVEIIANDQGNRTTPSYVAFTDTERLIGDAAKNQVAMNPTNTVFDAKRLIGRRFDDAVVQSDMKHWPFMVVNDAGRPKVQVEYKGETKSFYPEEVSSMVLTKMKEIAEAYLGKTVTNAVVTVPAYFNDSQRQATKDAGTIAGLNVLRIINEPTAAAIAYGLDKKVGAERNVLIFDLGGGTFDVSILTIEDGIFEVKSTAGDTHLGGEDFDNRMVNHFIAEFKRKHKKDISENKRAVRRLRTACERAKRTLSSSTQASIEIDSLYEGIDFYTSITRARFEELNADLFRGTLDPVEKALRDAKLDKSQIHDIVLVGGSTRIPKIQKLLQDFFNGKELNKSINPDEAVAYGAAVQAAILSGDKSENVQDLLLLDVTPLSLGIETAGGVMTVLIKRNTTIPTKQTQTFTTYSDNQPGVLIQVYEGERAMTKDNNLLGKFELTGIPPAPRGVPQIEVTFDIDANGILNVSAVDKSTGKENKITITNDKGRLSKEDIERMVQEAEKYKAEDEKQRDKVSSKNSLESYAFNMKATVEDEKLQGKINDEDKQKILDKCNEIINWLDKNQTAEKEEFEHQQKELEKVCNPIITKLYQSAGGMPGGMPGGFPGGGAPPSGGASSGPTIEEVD
# Cofilin-1, sequence (P23528 whole entry): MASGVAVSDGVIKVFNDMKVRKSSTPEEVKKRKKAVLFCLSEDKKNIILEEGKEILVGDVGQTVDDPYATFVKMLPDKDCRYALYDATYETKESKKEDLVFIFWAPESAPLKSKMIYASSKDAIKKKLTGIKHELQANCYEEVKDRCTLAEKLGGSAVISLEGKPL
substance,measurement,setting,value
"Small ribosomal subunit protein uS5, P0A7W1",listed as a hit,[1],yes
"Large ribosomal subunit protein uL4, P36578",listed as a hit,[2],yes
same,listed as a hit,[3],yes
same,listed as a hit,[4],yes
"Large ribosomal subunit protein bL31, P0A7M9",listed as a hit,[5],yes
same,listed as a hit,[6],yes
"Small ribosomal subunit protein uS2, P0A7V0",listed as a hit,[7],yes
same,listed as a hit,[1],yes
"Large ribosomal subunit protein eL28, P46779",listed as a hit,[8],yes
"Large ribosomal subunit protein eL15, P61313",listed as a hit,[9],yes
"Profilin-1, P07737",listed as a hit,Cofilin-1,yes
"Small ribosomal subunit protein uS4, P46781",listed as a hit,[10],yes
"Large ribosomal subunit protein bL28, P0A7M2",listed as a hit,[11],yes
"Polyubiquitin-B, P0CG47",listed as a hit,"Actin, cytoplasmic 2",yes
same,listed as a hit,[12],yes
same,listed as a hit,[13],yes
same,listed as a hit,[14],yes
"Small ribosomal subunit protein uS10, P0A7R5",listed as a hit,[15],yes
same,listed as a hit,[7],yes
"Large ribosomal subunit protein uL16, P27635",listed as a hit,[16],yes
same,listed as a hit,[4],yes
"Small ribosomal subunit protein uS9, P0A7X3",listed as a hit,[15],yes
"Large ribosomal subunit protein bL32, P0A7N4",listed as a hit,[17],yes
"Large ribosomal subunit protein bL9, P0A7R1",listed as a hit,[18],yes
"Small ribosomal subunit protein bS18, P0A7T7",listed as a hit,[19],yes
"Small ribosomal subunit protein uS19, P0A7U3",listed as a hit,[5],yes
"Elongation factor 2, P13639",listed as a hit,"Actin, cytoplasmic 2",yes
same,listed as a hit,[20],yes
"Large ribosomal subunit protein bL27, P0A7L8",listed as a hit,[5],yes
"Actin, alpha skeletal muscle, P68133",listed as a hit,[21],yes
"Large ribosomal subunit protein bL19, P0A7K6",listed as a hit,[22],yes
"Small ribosomal subunit protein uS4, P0A7V8",listed as a hit,[23],yes
"Peptidyl-prolyl cis-trans isomerase A, P62937",listed as a hit,[20],yes
"Small ribosomal subunit protein uS11, P0A7R9",listed as a hit,[15],yes
"Small ribosomal subunit protein uS7, P02359",listed as a hit,[24],yes
same,listed as a hit,[25],yes
same,listed as a hit,[15],yes
same,listed as a hit,[26],yes
